Records with an inconclusive call do not appear. The source made the active and inactive calls. Calls follow the shape of the dose curve; as a rule, active = well fitted inhibition curve with a large enough effect; inconclusive = small, poorly fitted or top-dose-only effect; inactive = flat fitted curve, though single readings scatter.
What was measured:
Assay in all cases: qHTS profiling for inhibitors of Plasmodium falciparum proliferation (AID 504749); also: nearly all actives have a fitted effect of over 60% in size
Details in all cases: P. falciparum in erythrocytes, SYBR Green DNA, 72 h; series mostly up to 28.7 µM
CP238 = system: CP238
Method in brief: (§1)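 SYBR Green fluorescence of parasite DNA, read after lysis and overnight dark incubation, measured growth over 72 h in erythrocyte culture at 0.3% parasitemia and 2.5% hematocrit. Data normalised to DMSO and 0.29 uM artemisinin, with plate-drift correction.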

CP247 = system: CP247
Method in brief: as §1

CP250 = system: CP250
Method in brief: as §1

CP252 = system: CP252
Method in brief: as §1

CP256 = system: CP256
Method in brief: as §1

CP260 = system: CP260
Method in brief: as §1

CP262 = system: CP262
Method in brief: as §1

CP265 = system: CP265
Method in brief: as §1

CP266 = system: CP266
Method in brief: as §1

CP268 = system: CP268
Method in brief: as §1

CP269 = system: CP269
Method in brief: as §1

CP286 = system: CP286
Method in brief: as §1

CP291 = system: CP291
Method in brief: as §1

CP297 = system: CP297
Method in brief: as §1

CP305 = system: CP305
Method in brief: as §1

CP315 = system: CP315
Method in brief: as §1

CP325 = system: CP325
Method in brief: as §1

CP329 = system: CP329
Method in brief: as §1

CP335 = system: CP335
Method in brief: as §1

DFO2036 = system: DFO2036
Method in brief: as §1

Measured: Potency
Potency is read from the fitted curve at half-maximal effect.

CCCCNC(=O)NS(=O)(=O)c1ccc(C)cc1
inactive: CP238 | CP247 | CP250 | CP252 | CP256 | CP260 | CP262 | CP265 | CP266 | CP268 | CP269 | CP286 | CP291 | CP297 | CP305 | CP315 | CP325 | CP329 | CP335 | DFO2036

O=C(CCNNC(=O)c1ccncc1)NCc1ccccc1
inactive: CP238 | CP247 | CP250 | CP252 | CP256 | CP260 | CP262 | CP265 | CP266 | CP268 | CP269 | CP286 | CP291 | CP297 | CP305 | CP315 | CP325 | CP329 | CP335 | DFO2036

Cc1nc2c([nH]1)c(=O)n(C)c(=O)n2Cc1ccco1
inactive: CP238 | CP247 | CP250 | CP252 | CP256 | CP260 | CP262 | CP265 | CP266 | CP268 | CP269 | CP286 | CP291 | CP297 | CP305 | CP315 | CP325 | CP329 | CP335 | DFO2036

O=C(O)CP(=O)(O)O
inactive: CP238 | CP247 | CP250 | CP252 | CP256 | CP260 | CP262 | CP265 | CP266 | CP268 | CP269 | CP286 | CP291 | CP297 | CP305 | CP315 | CP325 | CP329 | CP335 | DFO2036

Cc1nnc(SCC2=C(C(=O)O)N3C(=O)[C@@H](NC(=O)Cn4cnnn4)[C@H]3SC2)s1
inactive: CP238 | CP247 | CP250 | CP252 | CP256 | CP260 | CP262 | CP265 | CP266 | CP268 | CP269 | CP286 | CP291 | CP297 | CP305 | CP315 | CP325 | CP329 | CP335 | DFO2036

NC(Cc1ccc(Cl)cc1)C(=O)O (stereo not given)
inactive: CP238 | CP247 | CP250 | CP252 | CP256 | CP260 | CP262 | CP265 | CP266 | CP268 | CP269 | CP286 | CP291 | CP297 | CP305 | CP315 | CP325 | CP329 | CP335 | DFO2036

NS(=O)(=O)c1cc2c(cc1Cl)NC(C1CC3C=CC1C3)NS2(=O)=O (stereo not given)
inactive: CP238 | CP247 | CP250 | CP252 | CP256 | CP260 | CP262 | CP265 | CP266 | CP268 | CP269 | CP286 | CP291 | CP297 | CP305 | CP315 | CP325 | CP329 | CP335 | DFO2036

CN1CCN(C2=Nc3ccccc3Oc3ccc(Cl)cc32)CC1
inactive: CP238 | CP247 | CP250 | CP252 | CP256 | CP260 | CP262 | CP265 | CP266 | CP268 | CP269 | CP286 | CP291 | CP297 | CP305 | CP315 | CP325 | CP329 | CP335 | DFO2036

NC(=O)c1cn(Cc2c(F)cccc2F)nn1
inactive: CP238 | CP247 | CP250 | CP252 | CP256 | CP260 | CP262 | CP265 | CP266 | CP268 | CP269 | CP286 | CP291 | CP297 | CP305 | CP315 | CP325 | CP329 | CP335 | DFO2036

COc1cc2c(cc1OC)-c1cc(=Nc3c(C)cc(C)cc3C)n(C)c(=O)n1CC2
active: CP238 10 µM | CP247 5.62 µM | CP250 3.55 µM | CP252 11.2 µM | CP256 4.47 µM | CP260 3.16 µM | CP262 4.78 µM | CP265 7.94 µM | CP266 6.75 µM | CP268 1.51 µM | CP269 4.78 µM | CP286 2 µM | CP291 2.13 µM | CP297 5.36 µM | CP305 3.79 µM | CP315 6.75 µM | CP325 4.26 µM | CP329 4.78 µM | CP335 4.26 µM | DFO2036 3.55 µM

C[C@H](CS)C(=O)N1CCC[C@H]1C(=O)O
inactive: CP238 | CP247 | CP250 | CP252 | CP256 | CP260 | CP262 | CP265 | CP266 | CP268 | CP269 | CP286 | CP291 | CP297 | CP305 | CP315 | CP325 | CP329 | CP335 | DFO2036

CC[N+](C)(C)c1cccc(O)c1
inactive: CP238 | CP247 | CP250 | CP252 | CP256 | CP260 | CP262 | CP265 | CP266 | CP268 | CP269 | CP286 | CP291 | CP297 | CP305 | CP315 | CP325 | CP329 | CP335 | DFO2036

CCN1CCC[C@H]1CNC(=O)c1c(O)c(Cl)cc(Cl)c1OC
inactive: CP238 | CP247 | CP250 | CP252 | CP256 | CP260 | CP262 | CP265 | CP266 | CP268 | CP269 | CP286 | CP291 | CP297 | CP305 | CP315 | CP325 | CP329 | CP335 | DFO2036

CCN(CC)CC(=O)Nc1c(C)cccc1C
inactive: CP238 | CP247 | CP250 | CP252 | CP256 | CP260 | CP262 | CP265 | CP266 | CP268 | CP269 | CP286 | CP291 | CP297 | CP305 | CP315 | CP325 | CP329 | CP335 | DFO2036

O=C(O)CCCCCCCC(=O)O
inactive: CP238 | CP247 | CP250 | CP252 | CP256 | CP260 | CP262 | CP265 | CP266 | CP268 | CP269 | CP286 | CP291 | CP297 | CP305 | CP315 | CP325 | CP329 | CP335 | DFO2036

C[N+](C)(C)CCOC(N)=O
inactive: CP238 | CP247 | CP250 | CP252 | CP256 | CP260 | CP262 | CP265 | CP266 | CP268 | CP269 | CP286 | CP291 | CP297 | CP305 | CP315 | CP325 | CP329 | CP335 | DFO2036

COc1ccc([C@@H]2Sc3ccccc3N(CCN(C)C)C(=O)[C@@H]2OC(C)=O)cc1
inactive: CP238 | CP247 | CP250 | CP252 | CP256 | CP260 | CP262 | CP265 | CP266 | CP268 | CP269 | CP286 | CP291 | CP297 | CP305 | CP315 | CP325 | CP329 | CP335 | DFO2036

CN=C(NC#N)NCCSCc1nc[nH]c1C
inactive: CP238 | CP247 | CP250 | CP252 | CP256 | CP260 | CP262 | CP265 | CP266 | CP268 | CP269 | CP286 | CP291 | CP297 | CP305 | CP315 | CP325 | CP329 | CP335 | DFO2036

CC(=O)OCC1=C(C(=O)O)N2C(=O)[C@@H](NC(=O)Cc3cccs3)[C@H]2SC1
inactive: CP238 | CP247 | CP250 | CP252 | CP256 | CP260 | CP262 | CP265 | CP266 | CP268 | CP269 | CP286 | CP291 | CP297 | CP305 | CP315 | CP325 | CP329 | CP335 | DFO2036

CSc1ccc(C(=O)c2[nH]c(=O)[nH]c2C)cc1
inactive: CP238 | CP247 | CP250 | CP252 | CP256 | CP260 | CP262 | CP265 | CP266 | CP268 | CP269 | CP286 | CP291 | CP297 | CP305 | CP315 | CP325 | CP329 | CP335 | DFO2036

NC(=O)N1c2ccccc2C=Cc2ccccc21
inactive: CP238 | CP247 | CP250 | CP252 | CP256 | CP260 | CP262 | CP265 | CP266 | CP268 | CP269 | CP286 | CP291 | CP297 | CP305 | CP315 | CP325 | CP329 | CP335 | DFO2036

C[N+](C)(C)CCCCCCCCCC[N+](C)(C)C
active: CP238 5.01 µM | CP247 5.01 µM | CP250 7.08 µM | CP252 3.98 µM | CP256 2.51 µM | CP260 2.24 µM | CP262 1.69 µM | CP265 2.82 µM | CP266 4.78 µM | CP268 4.78 µM | CP269 3.38 µM | CP286 4.47 µM | CP291 3.38 µM | CP297 4.78 µM | CP305 4.26 µM | CP315 4.26 µM | CP325 3.38 µM | CP329 3.38 µM | CP335 1.9 µM | DFO2036 4.47 µM

FC(F)(F)c1ccccc1-n1ccnc1
inactive: CP238 | CP247 | CP250 | CP252 | CP256 | CP260 | CP262 | CP265 | CP266 | CP268 | CP269 | CP286 | CP291 | CP297 | CP305 | CP315 | CP325 | CP329 | CP335 | DFO2036

CC(=O)Nc1nnc(S(N)(=O)=O)s1
inactive: CP238 | CP247 | CP250 | CP252 | CP256 | CP260 | CP262 | CP265 | CP266 | CP268 | CP269 | CP286 | CP291 | CP297 | CP305 | CP315 | CP325 | CP329 | CP335 | DFO2036

C[N+](C)(C)CCOC(=O)CCC(=O)OCC[N+](C)(C)C
inactive: CP238 | CP247 | CP250 | CP252 | CP256 | CP260 | CP262 | CP265 | CP266 | CP268 | CP269 | CP286 | CP291 | CP297 | CP305 | CP315 | CP325 | CP329 | CP335 | DFO2036

Nc1c2c(nc3ccccc13)CCCC2O (stereo not given)
inactive: CP238 | CP247 | CP250 | CP252 | CP256 | CP260 | CP262 | CP265 | CP266 | CP268 | CP269 | CP286 | CP291 | CP297 | CP305 | CP315 | CP325 | CP329 | CP335 | DFO2036

— PubChem BioAssay (NCATS)
